VDR inh: Inhibitors of the vitamin D receptor (VDR): qHTS. VDR-SRC2-3 peptide fluorescence polarization, 2 h. Vitamin D3 receptor (Homo sapiens), P11473. Potency, µM, for inactives: max response, negative = inhibition, hits mostly inhibitors. 400,000 tested, 0.93% active; also: % is scaled to controls: 0 for no effect and ±100 for the full control effect
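Inhibition of the VDR/SRC2-3 peptide interaction is quantified by fluorescence polarization. Compounds (23 nl, pintool) incubate with the reagents for 2 hours at ambient room temperature.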
PKM2 act: qHTS Assay for Activators of Human Muscle isoform 2 Pyruvate Kinase. Pyruvate kinase PKM (Homo sapiens), P14618. purified PKM2, Kinase-Glo ATP luminescence, activation; response scale: 0% is enzyme alone, no compound. Potency, µM (top dose mostly 57.5 µM), for inactives: top-dose activation, most hits filed as activators. 260,000 tested, 0.34% active. AID 1631, 2009; also: % is scaled to controls: 0 for no effect and ±100 for the full control effect; nearly all actives have a fitted effect of over 55% in size
Target sequence (P14618 whole entry, looked up, canonical isoform): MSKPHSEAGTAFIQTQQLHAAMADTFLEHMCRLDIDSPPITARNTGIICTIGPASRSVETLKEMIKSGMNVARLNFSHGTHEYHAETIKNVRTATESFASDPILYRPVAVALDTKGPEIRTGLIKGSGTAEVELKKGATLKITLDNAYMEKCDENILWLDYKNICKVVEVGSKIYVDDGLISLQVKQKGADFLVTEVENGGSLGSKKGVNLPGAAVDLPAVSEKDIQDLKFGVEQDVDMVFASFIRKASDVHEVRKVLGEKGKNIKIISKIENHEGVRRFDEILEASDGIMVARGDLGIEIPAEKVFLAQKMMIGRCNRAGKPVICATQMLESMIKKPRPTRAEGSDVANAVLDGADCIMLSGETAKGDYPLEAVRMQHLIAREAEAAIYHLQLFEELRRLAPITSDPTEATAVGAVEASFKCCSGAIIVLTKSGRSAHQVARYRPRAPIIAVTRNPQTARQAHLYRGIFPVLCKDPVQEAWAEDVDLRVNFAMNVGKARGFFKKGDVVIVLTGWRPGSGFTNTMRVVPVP
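ATP formation by purified human PK-M2, quantified via coupled luciferase luminescence after 1 h at room temperature with 0.1 mM ADP and 0.5 mM PEP final.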
GCN5L2 inh: qHTS Assay for Inhibitors of GCN5L2. Potency, µM (doses to about 58.9 µM), for inactives: at the top dose activity change, negative = inhibition, most hits filed as inhibitors. GCN5L2 HAT assay, ThioGlo1 CoA-SH fluorescence. AID 504327, 2011. Histone acetyltransferase KAT2A (Homo sapiens), Q92830. 390,000 tested, 0.21% active; also: % is scaled to controls: 0 for no effect and ±100 for the full control effect
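Titration-based screen in which CoA formation is detected via maleimide probe ThioGlo1 (50uM) turning fluorescent on thiol reaction; substrates H3(1-25) 75uM and acetyl-CoA 70uM, GCN5L2 20nM, 20 min incubation at room temperature.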
GLS inhibitor: qHTS for Inhibitors of Glutaminase (GLS) | 410,000 tested, 0.21% active | Potency, µM (doses to about 45.5 µM), without a hit: at the highest dose activity change, negative = inhibition, usual class: inhibitors | GLS enzymatic activity, qHTS titration; also: % is scaled to controls: 0 for no effect and ±100 for the full control effect
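hKGA in 45 mM KH2PO4 (pH 8.2), 0.02% Tween-20 with compound, then 1mM L-Glutamine (stock as added) plus glutamate oxidase/HRP/Amplex red coupling mix. Fluorescence read initially and after 30 min at RT; signal change reflects glutamate formation.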
PLK1 PBD inh: qHTS for Inhibitors of PLK1-PDB (polo-like kinase 1 - polo-box domain): Primary Screen; Serine/threonine-protein kinase PLK1 (Homo sapiens), P53350; Plk1 PBD binding of FITC phosphopeptide, fluorescence polarization; Potency, µM, inactives show max response, negative = inhibition, most hits filed as inhibitors; 360,000 tested, 2.8% active; AID 720504, 2013; also: series mostly up to about 57 µM; % is scaled to controls: 0 for no effect and ±100 for the full control effect; nearly all actives have a fitted effect of over 65% in size
Mito fusion act: qHTS Assay for Small Molecule Inhibitors of Mitochondrial Division or Activators of Mitochondrial Fusion | 320,000 tested, 0.23% active | Potency, µM (doses to about 46.1 µM), for inactives: at the top dose growth rescue (activation), actives largely listed as activators | S. cerevisiae fusion-defective mutant growth rescue, CellTiterGlo 48 h; also: % of control where 0% means no effect; nearly all actives have a fitted effect of over 45% in size
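Compounds are tested for their ability to restore growth of mitochondrial fusion-defective yeast strains at non-permissive 37C in YPEG medium over 48 hours. Viability is quantified by luciferase luminescence.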
* = called active by the depositor; ? = inconclusive; / = no result shown; ! = not confirmed by another sample; [ ] = dose if it differs, or a comment. An excerpt weighted towards active compounds, which were near 3.4% of everything screened. Calls follow the shape of the dose curve; as a rule, active = well fitted curve in the direction sought with a large enough effect; inconclusive = small, poorly fitted or top-dose-only effect, or another doubt; inactive = no such curve, though single readings can be large; an effect the other way counts as inactive or inconclusive. Potency is read from the fitted curve at half-maximal effect.

SMILES	VDR inh	PKM2 act	GCN5L2 inh	GLS inhibitor	PLK1 PBD inh	Mito fusion act
CC(=O)Oc1c2c(c(CC=C(C)C)c3c1C(=O)C1=CC4CC5C(C)(C)OC(C/C=C(\C)C(=O)O)(C4=O)[C@]15O3)OC(C)(CCC=C(C)C)C=C2 (some centres undefined)	1.3µM*	/	16µM*	/	/	/
CN1C[C@H](C(=O)NC2(C)OC3(O)[C@@H]4CCCN4C(=O)[C@H](Cc4ccccc4)N3C2=O)CC2c3cccc4[nH]cc(c34)C[C@H]21 (some centres undefined)	8%	/	/	25%	-11%	/
CCCCC/C=C\C/C=C\C/C=C\C/C=C\CCCC(=O)NCCCC(=O)O	28µM*	/	14µM*	/	/	/
CCC(C)(C)O	3%	/	5%	/	/	/
CC(=O)N1CCN(c2ccc(OC[C@H]3CO[C@](Cn4ccnc4)(c4ccc(Cl)cc4Cl)O3)cc2)CC1	-1%	0%	-6%	15%	-21%	0.41µM*!
O=C(O)c1ccc(Cl)nc1	-2%	-4%	0%	38%	19µM*	-2%
CCCCC/C=C\C/C=C\C/C=C\C/C=C\CCCC(=O)NCc1ccoc1	22µM*	/	14µM*	/	/	/
COc1ccc(-n2c(O)c(C(C)=NCC3CCCO3)c(=O)[nH]c2=O)cc1 (centres undefined)	3%	0%	-6%	-1%	-1%	-1%
CCCCC/C=C\C/C=C\C/C=C\C/C=C\CCCC(=O)N(Cc1ccc(O)c(Cl)c1)Cc1ccc(O)c(Cl)c1	14µM*	/	?	/	/	/
CC1=CC(c2ccccc2)NC(=S)N1 (centres undefined)	79µM*	-1%	-10%	-5%	?	-2%
CC(=O)CC(c1ccccc1)c1c(O)c2cccc(O)c2oc1=O (centres undefined)	3%	/	46%	/	/	/
Cc1ccc(/C=C2\C(=O)NC(=O)N(Cc3ccccc3Cl)C2=O)o1	105%	14%	-8%	16%	0.84µM*	0%
Nc1ccc([N+](=O)[O-])cc1O	/	/	/	41%[99.4 µM]	/	/
CC[C@@H]1CN2CCc3cc(OC)c(OC)cc3[C@H]2C[C@@H]1C[C@H]1NCCc2cc(OC)c(OC)cc21	-1%	/	-3%[21.4 µM]	/	/	/
O=C(O)c1ccc(-c2ccc3cc(C45CC6CC(CC(C6)C4)C5)c(O)cc3c2)cc1	56µM*	/	16µM*	/	/	/
CC(=O)N1CCN(c2ccc([N+](=O)[O-])cc2C=C2C(=O)NC(=O)NC2=O)CC1	6%	1%	-1%	8%	?	-1%
O=C=NCCCCN=C=O	-13%	/	0%	/	/	/
Cc1ccccc1-c1nc(CN2C(=O)CN=C(c3ccccc3)c3ccccc32)c(C)o1	9%	/	-5%	4%	/	/
CN1CCc2cc(O)cc3c2C1Cc1ccc(O)c(O)c1-3 (centres undefined)	-20%	/	-21%	/	/	/
Cc1nc2ccc(Nc3nc4cc(S(=O)(=O)N5CCOCC5)ccc4o3)cc2s1	-13%	-1%	-13%	-17%	4.7µM*	-3%
O=C1NC(=O)N(Cc2ccccc2Cl)C(=O)/C1=C/c1cccs1	?	?	-13%	12%	1.2µM*	4%
CN(C)CC(C(=O)Cc1ccccc1)c1ccccc1 (centres undefined)	35µM*	/	/	-14%	-9%	/
O=C1NC(=S)NC(=O)C1Nc1ccc(Cl)cc1	?	/	/	-20%	3µM*	/
C[C@@H](Cc1cccc(C(F)(F)F)c1)NCCCc1ccccc1	-20%	/	38%[0.501 µM]	/	/	/
CC(C)C[C@H]1C(=O)N2CCC[C@H]2[C@]2(O)O[C@](NC(=O)[C@@H]3C=C4c5cccc6[nH]c(Br)c(c56)C[C@H]4N(C)C3)(C(C)C)C(=O)N12	28µM*!	/	-18%	/	/	?
SMILES	VDR inh	PKM2 act	GCN5L2 inh	GLS inhibitor	PLK1 PBD inh	Mito fusion act
Cc1ccc(C)c(N2CCN(c3ncnc4onc(C)c34)CC2)c1	14%	/	26%	12%	/	/
Cc1ccc(N2C(=O)NC(=O)/C(=C/c3ccc(OC(=O)c4cccs4)cc3)C2=O)cc1	?	5%	-18%	-15%	9.5µM*	0%
COc1ccc2c(c1)c(CCN1CCOCC1)c(C)n2C(=O)c1cccc(Cl)c1Cl	-16%	-4%	?	/	/	?
Cc1ccc(S(=O)(=O)Oc2ccccc2C=C2C(=O)N(C)C(=O)N(C)C2=O)cc1	?	1%	-20%	26%	6.7µM*	-3%
CC(C)[C@@]1(NC(=O)[C@H]2C[C@H]3c4cccc5[nH]cc(c45)C[C@@H]3N(C)C2)O[C@]2(O)[C@H]3CCCN3C(=O)CN2C1=O (tested in a mixture with another compound)	/	/	/	8%	/	/
NCCNC[C@@H](N)CCCN=C(N)N[N+](=O)[O-]	-1%	/	-8%	/	/	/
COC(=O)/C(C)=C\CC12OC(C)(C)C3CC(C=C4C(=O)c5c(OC)c6c(c(CC=C(C)C)c5OC431)OC(C)(CCC=C(C)C)C=C6)C2=O (centres undefined)	2µM*	/	-27%	/	/	/
Nc1nc(/C(=C/CC(=O)O)C(=O)NC2C(=O)N3C(C(=O)O)=CCSC23)cs1 (centres undefined)	50µM*	/	10%	25µM*	/	/
CCCCC/C=C\C/C=C\C/C=C\C/C=C\CCCC(=O)NCCc1ccc(O)c(O)c1	40µM*!	/	18µM*	/	/	/
CC(C)CN(CC(C)C)c1ccc(C=C2C(=O)NC(=S)NC2=O)cc1[N+](=O)[O-]	35µM*	1%	?	-16%	2.7µM*	-1%
CCCCC/C=C\C/C=C\C/C=C\C/C=C\CCCC(=O)NCC(=O)O	40µM*!	/	6.3µM*	-2%[4 µM]	/	16%
CN(C)c1c([N+](=O)[O-])cc(N2C(=O)C=CC2=O)cc1[N+](=O)[O-]	16µM*	/	/	?	3µM*	/
CCOC(=O)CC(NC(=O)C(Cc1ccc(N(CCCl)CCCl)cc1)NC(C)=O)C(=O)OCC (centres undefined)	?	-1%	-8%	0%	6µM*	14%
[Hg+][c]1ccccc1	13µM*	/	0.45µM*	13µM*	/	/
CCCCn1c(O)c(C(CC)=Nc2ccc(C(=O)O)cc2)c(=O)[nH]c1=O	-15%	3%	-1%	-1%	18%	4%
CC(=O)N1CCN(Cc2ccc(Cl)nc2)CC1	3%	/	-1%	1%	0%	2%
Nc1ccc(C2(c3ccc(N)cc3)c3ccccc3-c3ccccc32)cc1	?	5%	-10%	2%	-7%	25µM*
CCNC(C)Cc1ccc2c(c1)OCO2 (centres undefined)	/	/	/	-1%[99.4 µM]	/	/
CN(C(=O)Cc1ccc(Cl)c(Cl)c1)[C@H](CN1CCCC1)c1cccc(N=C=S)c1	-4%	/	-14%	/	/	/
C[C@@H]([C@@H](O)c1ccccc1)N(C)C(=O)Cc1ccccc1	4%	/	/	0%	-4%	/
COC1=CC(=O)O[C@H](/C=C/c2ccc3c(c2)OCO3)C1	5%	/	0%	/	/	/
COc1ccc(Cc2c(O)[nH]c(=S)[nH]c2=O)cc1	-14%	0%[11.5 µM]	6.3µM*	?	27µM*	3%
CC(=O)C[C@H](c1ccccc1)c1c(O)c2ccccc2oc1=O	12%	/	-24%	/	/	/
